Experimental data as given in PMC7862700, “An all-to-all approach to the identification of sequence-specific readers for epigenetic DNA modifications on cytosine”.

Experiments:
Test in all cases: DAPPL (digital affinity profiling via proximity ligation, sequencing); 10 mM Tris-HCl pH 7.5, 50 mM NaCl, 1 mM DTT, 4% glycerol, room temperature, 30 min; GST-TFs on glutathione beads, 16-mer random dsDNA library, 0.1% formaldehyde crosslink after washing; high values mean tight binding
FEV = target: T1, FEV (Homo sapiens, UniProt Q99581 1-238); conditions: protein: recombinant; tags: N-terminal GST; dsDNA, one strand shown
T1 sequence: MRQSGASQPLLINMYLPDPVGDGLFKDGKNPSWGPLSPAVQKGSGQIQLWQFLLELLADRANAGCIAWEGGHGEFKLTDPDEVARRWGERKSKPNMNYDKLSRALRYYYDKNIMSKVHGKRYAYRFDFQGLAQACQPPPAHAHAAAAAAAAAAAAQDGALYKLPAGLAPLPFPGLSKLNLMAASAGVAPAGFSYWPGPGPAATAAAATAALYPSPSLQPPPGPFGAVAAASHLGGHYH
How it was run: (§1)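 The binding signal reported is, for every hexamer, its read frequency for a factor over its read frequency for the tag-only sample. Reads came from pools of yeast-expressed, GST-fused human transcription factors on glutathione beads, barcoded with DNA and mixed with that sample, which were incubated with 200 nmole of a random double-stranded 16-mer DNA library in Tris/NaCl/DTT/glycerol buffer at room temperature for 30 min. After washing, the pools were crosslinked with 0.1% formaldehyde, proximity-ligated with BsaI/T4 ligase for 1 h at 37 °C, PCR-amplified and sequenced on an Illumina NextSeq500.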

ETV5 = ETV5 (Homo sapiens, UniProt P41161 1-510); conditions: protein: recombinant; tags: N-terminal GST; dsDNA, one strand shown
Chain of ETV5 (P41161 whole entry): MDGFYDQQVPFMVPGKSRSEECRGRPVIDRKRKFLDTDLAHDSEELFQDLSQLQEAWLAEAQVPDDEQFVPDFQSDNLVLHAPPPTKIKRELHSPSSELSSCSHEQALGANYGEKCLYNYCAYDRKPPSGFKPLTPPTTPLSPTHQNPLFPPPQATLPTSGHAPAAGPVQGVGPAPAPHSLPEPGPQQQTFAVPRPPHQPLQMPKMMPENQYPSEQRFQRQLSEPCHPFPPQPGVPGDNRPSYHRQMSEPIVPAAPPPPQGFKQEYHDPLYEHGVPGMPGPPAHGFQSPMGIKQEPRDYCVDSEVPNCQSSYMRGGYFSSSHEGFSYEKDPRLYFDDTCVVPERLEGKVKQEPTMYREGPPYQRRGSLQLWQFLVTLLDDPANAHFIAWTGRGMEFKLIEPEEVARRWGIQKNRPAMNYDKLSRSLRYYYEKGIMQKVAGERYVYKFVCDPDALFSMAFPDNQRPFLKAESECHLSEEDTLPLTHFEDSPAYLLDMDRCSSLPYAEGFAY
How it was run: as §1

HSF1 = HSF1 (Homo sapiens, UniProt Q00613 1-529); conditions: protein: recombinant; tags: N-terminal GST; chain copies: 3; dsDNA, one strand shown
Chain of HSF1 (Q00613 whole entry): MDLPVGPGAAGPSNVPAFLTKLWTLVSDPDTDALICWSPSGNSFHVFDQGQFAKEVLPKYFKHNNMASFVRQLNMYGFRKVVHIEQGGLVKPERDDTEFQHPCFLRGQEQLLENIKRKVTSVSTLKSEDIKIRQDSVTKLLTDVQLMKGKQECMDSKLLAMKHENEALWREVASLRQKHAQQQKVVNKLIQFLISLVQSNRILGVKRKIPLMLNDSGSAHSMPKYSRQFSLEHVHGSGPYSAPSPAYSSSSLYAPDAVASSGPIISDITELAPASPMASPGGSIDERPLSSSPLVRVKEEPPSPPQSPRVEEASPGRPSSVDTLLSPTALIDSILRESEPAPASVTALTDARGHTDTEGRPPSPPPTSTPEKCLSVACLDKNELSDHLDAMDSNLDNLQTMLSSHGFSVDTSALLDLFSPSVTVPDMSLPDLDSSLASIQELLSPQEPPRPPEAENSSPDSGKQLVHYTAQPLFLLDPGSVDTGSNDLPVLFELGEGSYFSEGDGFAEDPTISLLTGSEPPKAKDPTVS
How it was run: as §1

SPIC = target: T2, SPIC (Homo sapiens, UniProt Q8N5J4 1-248); conditions: protein: recombinant; tags: N-terminal GST; dsDNA, one strand shown
T2 sequence: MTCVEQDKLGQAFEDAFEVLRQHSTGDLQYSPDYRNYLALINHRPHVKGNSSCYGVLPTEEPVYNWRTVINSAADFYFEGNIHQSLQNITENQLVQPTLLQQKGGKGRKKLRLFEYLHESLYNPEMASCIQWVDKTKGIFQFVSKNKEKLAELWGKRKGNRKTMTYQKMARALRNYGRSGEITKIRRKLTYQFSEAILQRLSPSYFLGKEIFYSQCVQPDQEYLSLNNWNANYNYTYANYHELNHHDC
How it was run: as §1

ELF4 = ELF4 (Homo sapiens, UniProt Q99607 1-663); conditions: protein: recombinant; tags: N-terminal GST; dsDNA, one strand shown
Chain of ELF4 (Q99607 whole entry): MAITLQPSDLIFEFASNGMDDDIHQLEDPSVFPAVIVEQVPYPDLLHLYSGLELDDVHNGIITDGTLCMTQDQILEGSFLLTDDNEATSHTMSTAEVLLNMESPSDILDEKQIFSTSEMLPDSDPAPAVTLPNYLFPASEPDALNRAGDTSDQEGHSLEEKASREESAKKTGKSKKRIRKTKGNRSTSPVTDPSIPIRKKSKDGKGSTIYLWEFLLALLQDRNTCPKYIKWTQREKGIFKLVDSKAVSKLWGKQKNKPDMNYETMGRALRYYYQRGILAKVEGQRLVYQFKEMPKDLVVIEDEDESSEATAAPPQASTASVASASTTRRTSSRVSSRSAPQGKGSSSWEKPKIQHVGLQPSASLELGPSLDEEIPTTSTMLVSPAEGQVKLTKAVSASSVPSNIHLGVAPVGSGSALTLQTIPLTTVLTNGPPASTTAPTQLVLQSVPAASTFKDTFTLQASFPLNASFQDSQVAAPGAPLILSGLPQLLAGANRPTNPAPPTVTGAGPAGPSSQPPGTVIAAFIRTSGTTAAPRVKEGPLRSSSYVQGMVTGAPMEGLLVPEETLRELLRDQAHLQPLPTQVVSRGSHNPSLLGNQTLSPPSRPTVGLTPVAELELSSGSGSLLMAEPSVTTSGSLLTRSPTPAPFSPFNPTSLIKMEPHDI
How it was run: as §1

ELK4 = target: T3, ELK4 (Homo sapiens, UniProt P28324-2 1-405); conditions: protein: recombinant; tags: N-terminal GST; dsDNA, one strand shown
T3 sequence: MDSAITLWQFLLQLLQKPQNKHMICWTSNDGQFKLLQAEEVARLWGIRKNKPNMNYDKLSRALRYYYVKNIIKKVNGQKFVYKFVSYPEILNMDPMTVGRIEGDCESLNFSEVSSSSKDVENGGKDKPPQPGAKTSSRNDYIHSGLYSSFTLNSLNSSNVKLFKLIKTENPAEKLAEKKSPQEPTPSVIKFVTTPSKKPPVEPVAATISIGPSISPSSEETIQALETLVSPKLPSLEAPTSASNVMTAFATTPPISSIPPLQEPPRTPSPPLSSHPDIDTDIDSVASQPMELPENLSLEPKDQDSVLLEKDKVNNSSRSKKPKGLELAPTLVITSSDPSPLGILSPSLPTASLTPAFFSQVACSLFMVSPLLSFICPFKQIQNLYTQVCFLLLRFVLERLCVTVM
How it was run: as §1

ETV2 = target: T4, ETV2 (Homo sapiens, UniProt O00321 1-342); conditions: protein: recombinant; tags: N-terminal GST; dsDNA, one strand shown
T4 sequence: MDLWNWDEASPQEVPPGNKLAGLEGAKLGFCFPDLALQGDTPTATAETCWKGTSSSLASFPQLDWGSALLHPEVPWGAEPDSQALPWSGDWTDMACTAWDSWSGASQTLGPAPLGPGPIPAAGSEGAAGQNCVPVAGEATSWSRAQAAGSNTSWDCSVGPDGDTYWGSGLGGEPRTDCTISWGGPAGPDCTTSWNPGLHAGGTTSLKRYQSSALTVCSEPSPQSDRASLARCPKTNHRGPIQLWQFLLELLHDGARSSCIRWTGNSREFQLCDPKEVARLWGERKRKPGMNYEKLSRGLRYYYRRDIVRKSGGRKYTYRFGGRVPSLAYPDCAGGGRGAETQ
How it was run: as §1

ELF3 = target: T5, ELF3 (Homo sapiens, UniProt P78545 1-371); conditions: protein: recombinant; tags: N-terminal GST; dsDNA, one strand shown
T5 sequence: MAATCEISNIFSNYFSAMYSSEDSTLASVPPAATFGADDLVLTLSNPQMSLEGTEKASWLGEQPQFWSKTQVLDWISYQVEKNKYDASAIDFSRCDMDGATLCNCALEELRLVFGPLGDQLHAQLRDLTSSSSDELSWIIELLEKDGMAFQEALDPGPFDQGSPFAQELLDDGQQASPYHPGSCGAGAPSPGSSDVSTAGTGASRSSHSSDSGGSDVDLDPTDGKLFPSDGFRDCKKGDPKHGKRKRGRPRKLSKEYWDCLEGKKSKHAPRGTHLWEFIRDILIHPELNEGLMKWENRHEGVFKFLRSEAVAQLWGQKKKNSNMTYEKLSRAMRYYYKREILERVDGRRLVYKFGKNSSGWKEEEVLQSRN
How it was run: as §1

CRX = CRX (Homo sapiens, UniProt O43186 1-299); conditions: protein: recombinant; tags: N-terminal GST; dsDNA, one strand shown
Chain of CRX (O43186 whole entry): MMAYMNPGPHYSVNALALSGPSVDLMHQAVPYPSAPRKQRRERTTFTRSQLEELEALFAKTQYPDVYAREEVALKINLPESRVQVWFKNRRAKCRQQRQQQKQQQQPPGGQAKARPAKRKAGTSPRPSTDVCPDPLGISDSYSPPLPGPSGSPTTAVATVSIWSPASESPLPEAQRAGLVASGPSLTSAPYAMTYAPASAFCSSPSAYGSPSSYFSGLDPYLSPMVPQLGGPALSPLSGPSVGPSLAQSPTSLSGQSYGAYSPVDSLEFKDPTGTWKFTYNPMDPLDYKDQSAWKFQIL
How it was run: as §1

ETV1 = ETV1 (Homo sapiens, UniProt P50549 1-477); conditions: protein: recombinant; tags: N-terminal GST; dsDNA, one strand shown
Chain of ETV1 (P50549 whole entry): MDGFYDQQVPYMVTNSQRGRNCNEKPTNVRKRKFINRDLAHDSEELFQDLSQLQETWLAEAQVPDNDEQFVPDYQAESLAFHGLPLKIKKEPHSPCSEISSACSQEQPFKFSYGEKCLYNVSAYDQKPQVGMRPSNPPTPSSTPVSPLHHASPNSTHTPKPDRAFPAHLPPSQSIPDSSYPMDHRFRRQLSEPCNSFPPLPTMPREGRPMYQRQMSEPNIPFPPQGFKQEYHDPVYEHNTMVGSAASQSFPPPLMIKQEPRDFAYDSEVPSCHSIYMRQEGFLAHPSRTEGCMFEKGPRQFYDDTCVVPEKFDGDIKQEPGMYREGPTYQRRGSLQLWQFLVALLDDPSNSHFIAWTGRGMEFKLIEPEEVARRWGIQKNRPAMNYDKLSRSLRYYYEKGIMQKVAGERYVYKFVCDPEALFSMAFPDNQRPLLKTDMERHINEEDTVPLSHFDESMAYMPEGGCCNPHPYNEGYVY
How it was run: as §1

ERF = target: T6, ERF (Homo sapiens, UniProt P50548 1-548); conditions: protein: recombinant; tags: N-terminal GST; dsDNA, one strand shown
T6 sequence: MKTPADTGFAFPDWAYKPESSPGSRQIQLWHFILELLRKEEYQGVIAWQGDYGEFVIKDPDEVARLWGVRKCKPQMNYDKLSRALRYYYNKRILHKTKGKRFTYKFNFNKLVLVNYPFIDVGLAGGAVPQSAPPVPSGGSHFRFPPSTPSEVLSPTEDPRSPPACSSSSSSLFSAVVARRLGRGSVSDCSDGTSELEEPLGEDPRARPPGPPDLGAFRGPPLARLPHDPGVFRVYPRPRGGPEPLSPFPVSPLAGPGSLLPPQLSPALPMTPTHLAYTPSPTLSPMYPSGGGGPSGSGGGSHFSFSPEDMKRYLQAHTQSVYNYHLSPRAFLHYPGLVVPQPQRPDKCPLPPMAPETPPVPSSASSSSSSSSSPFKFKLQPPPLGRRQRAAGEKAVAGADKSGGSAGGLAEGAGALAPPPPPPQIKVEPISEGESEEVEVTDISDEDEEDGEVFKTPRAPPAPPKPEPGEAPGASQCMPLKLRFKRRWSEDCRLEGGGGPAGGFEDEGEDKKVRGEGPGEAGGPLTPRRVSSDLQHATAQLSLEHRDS
How it was run: as §1

ETV3L = target: T7, ETV3L (Homo sapiens, UniProt Q6ZN32 1-361); conditions: protein: recombinant; tags: N-terminal GST; dsDNA, one strand shown
T7 sequence: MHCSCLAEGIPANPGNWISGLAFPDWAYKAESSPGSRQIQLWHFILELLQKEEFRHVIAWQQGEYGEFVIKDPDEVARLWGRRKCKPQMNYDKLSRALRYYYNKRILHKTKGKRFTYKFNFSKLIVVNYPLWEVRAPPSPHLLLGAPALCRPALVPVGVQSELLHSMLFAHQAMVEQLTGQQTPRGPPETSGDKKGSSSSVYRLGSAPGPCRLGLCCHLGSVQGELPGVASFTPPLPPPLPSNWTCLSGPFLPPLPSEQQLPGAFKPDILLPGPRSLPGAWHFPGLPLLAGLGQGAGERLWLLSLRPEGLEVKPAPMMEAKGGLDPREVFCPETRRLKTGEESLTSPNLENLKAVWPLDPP
How it was run: as §1

ETS2 = target: T8, ETS2 (Homo sapiens, UniProt P15036 1-469); conditions: protein: recombinant; tags: N-terminal GST; dsDNA, one strand shown
T8 sequence: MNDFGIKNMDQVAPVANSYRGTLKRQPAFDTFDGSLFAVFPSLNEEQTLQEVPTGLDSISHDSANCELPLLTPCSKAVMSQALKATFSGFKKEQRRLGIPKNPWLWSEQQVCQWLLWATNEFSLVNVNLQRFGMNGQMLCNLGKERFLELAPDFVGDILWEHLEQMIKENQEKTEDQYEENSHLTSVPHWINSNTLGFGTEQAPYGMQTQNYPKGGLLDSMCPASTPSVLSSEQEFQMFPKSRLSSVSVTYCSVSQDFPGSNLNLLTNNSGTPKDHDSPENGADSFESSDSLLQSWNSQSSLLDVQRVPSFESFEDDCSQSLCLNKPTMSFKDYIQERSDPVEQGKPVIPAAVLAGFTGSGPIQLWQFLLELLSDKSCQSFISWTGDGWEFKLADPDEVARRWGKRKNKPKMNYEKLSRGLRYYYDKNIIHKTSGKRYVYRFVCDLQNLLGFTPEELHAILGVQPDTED
How it was run: as §1

SPDEF = target: T9, SPDEF (Homo sapiens, UniProt O95238 1-335); conditions: protein: recombinant; tags: N-terminal GST; dsDNA, one strand shown
T9 sequence: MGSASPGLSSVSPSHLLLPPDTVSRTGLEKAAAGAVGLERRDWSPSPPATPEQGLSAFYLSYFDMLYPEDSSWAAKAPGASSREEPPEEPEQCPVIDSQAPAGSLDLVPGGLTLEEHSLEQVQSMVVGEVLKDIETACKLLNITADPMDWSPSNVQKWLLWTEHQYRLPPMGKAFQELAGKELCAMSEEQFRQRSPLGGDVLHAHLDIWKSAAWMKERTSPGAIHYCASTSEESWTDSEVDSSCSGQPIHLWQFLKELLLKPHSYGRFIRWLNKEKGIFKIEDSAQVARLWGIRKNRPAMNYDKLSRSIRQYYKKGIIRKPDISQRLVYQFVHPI
How it was run: as §1

ETV7 = target: T10, ETV7 (Homo sapiens, UniProt Q9Y603 1-341); conditions: protein: recombinant; tags: N-terminal GST; dsDNA, one strand shown
T10 sequence: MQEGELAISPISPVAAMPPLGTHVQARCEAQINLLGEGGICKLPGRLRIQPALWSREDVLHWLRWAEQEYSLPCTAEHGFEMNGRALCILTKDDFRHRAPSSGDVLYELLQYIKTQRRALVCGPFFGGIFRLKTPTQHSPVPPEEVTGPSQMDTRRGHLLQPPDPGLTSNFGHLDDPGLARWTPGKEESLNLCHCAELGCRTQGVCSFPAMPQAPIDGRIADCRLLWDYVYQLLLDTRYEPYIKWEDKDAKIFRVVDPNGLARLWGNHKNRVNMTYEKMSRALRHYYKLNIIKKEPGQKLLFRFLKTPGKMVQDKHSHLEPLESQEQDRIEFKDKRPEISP
How it was run: as §1

ELF5 = target: T11, ELF5 (Homo sapiens, UniProt Q9UKW6-2 1-255); conditions: protein: recombinant; tags: N-terminal GST; dsDNA, one strand shown
T11 sequence: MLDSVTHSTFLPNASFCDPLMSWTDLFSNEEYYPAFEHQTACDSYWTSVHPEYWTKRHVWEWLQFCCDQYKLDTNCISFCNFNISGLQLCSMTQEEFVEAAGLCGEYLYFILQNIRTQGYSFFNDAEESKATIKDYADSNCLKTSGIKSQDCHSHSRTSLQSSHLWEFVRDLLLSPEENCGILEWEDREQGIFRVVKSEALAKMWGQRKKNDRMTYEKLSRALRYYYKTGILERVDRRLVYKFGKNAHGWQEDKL
How it was run: as §1

ETV3 = target: T12, ETV3 (Homo sapiens, UniProt P41162-2 1-143); conditions: protein: recombinant; tags: N-terminal GST; dsDNA, one strand shown
T12 sequence: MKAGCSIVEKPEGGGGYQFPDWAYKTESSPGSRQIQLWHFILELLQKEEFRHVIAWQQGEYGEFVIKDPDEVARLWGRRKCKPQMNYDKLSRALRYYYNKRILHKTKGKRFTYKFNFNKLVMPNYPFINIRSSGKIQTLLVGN
How it was run: as §1

ETV6 = ETV6 (Homo sapiens, UniProt P41212 1-452); conditions: protein: recombinant; tags: N-terminal GST; dsDNA, one strand shown
Chain of ETV6 (P41212 whole entry): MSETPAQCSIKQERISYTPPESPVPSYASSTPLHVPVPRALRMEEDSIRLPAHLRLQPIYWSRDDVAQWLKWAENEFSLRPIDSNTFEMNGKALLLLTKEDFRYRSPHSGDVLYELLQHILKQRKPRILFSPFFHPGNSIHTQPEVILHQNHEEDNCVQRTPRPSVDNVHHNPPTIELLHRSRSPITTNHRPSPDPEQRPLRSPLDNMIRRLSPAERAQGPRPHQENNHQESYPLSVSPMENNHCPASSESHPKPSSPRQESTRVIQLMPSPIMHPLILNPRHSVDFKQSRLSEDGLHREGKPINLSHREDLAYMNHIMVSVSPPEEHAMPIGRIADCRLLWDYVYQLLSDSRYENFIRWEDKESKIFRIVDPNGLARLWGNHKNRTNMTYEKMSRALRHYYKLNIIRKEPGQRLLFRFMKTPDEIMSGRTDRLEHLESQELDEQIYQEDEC
How it was run: as §1

How did the binding signal (FEV) turn out when AAACTT was run?
Its binding signal is 1.3 fold enrichment (6-mer frequency, TF over GST control).

What about the binding signal (ETV5) of the same sequence?
Its binding signal is 1.22 fold enrichment (6-mer frequency, TF over GST control).

What about the binding signal (HSF1) of the same sequence?
Its binding signal is 1.37 fold enrichment (6-mer frequency, TF over GST control).

And the binding signal (SPIC)?
The binding signal was 1.36 fold enrichment (6-mer frequency, TF over GST control).

What about the binding signal (ELF4) of the same sequence?
Its binding signal is 1.26 fold enrichment (6-mer frequency, TF over GST control).

What about the binding signal (ELK4) of the same sequence?
The binding signal was 1.23 fold enrichment (6-mer frequency, TF over GST control).

And the binding signal (ETV2)?
The binding signal was 1.28 fold enrichment (6-mer frequency, TF over GST control).

And the binding signal (ELF3)?
The binding signal was 1.13 fold enrichment (6-mer frequency, TF over GST control).

What about the binding signal (CRX) of the same sequence?
The binding signal was 1.21 fold enrichment (6-mer frequency, TF over GST control).

What about the binding signal (ETV1) of the same sequence?
Its binding signal is 1.27 fold enrichment (6-mer frequency, TF over GST control).

And the binding signal (ERF)?
Its binding signal is 1.36 fold enrichment (6-mer frequency, TF over GST control).

And the binding signal (ETV3L)?
The binding signal was 1.24 fold enrichment (6-mer frequency, TF over GST control).

And the binding signal (ETS2)?
The binding signal was 1.32 fold enrichment (6-mer frequency, TF over GST control).

And the binding signal (SPDEF)?
The binding signal was 1.1 fold enrichment (6-mer frequency, TF over GST control).

And the binding signal (ETV7)?
The binding signal was 1.22 fold enrichment (6-mer frequency, TF over GST control).

And the binding signal (ELF5)?
The binding signal was 1.43 fold enrichment (6-mer frequency, TF over GST control).

And the binding signal (ETV3)?
Its binding signal is 1.34 fold enrichment (6-mer frequency, TF over GST control).

What about the binding signal (ETV6) of the same sequence?
Its binding signal is 1.29 fold enrichment (6-mer frequency, TF over GST control).
